aSyn yeast inh: inhibitors of alpha-synuclein toxicity in yeast; Yeast expressing alpha-synuclein, growth rescue, BacTiter-Glo, 24 h; Potency, µM (doses to about 46.1 µM), usual class: activators; actives 0.14% (n = 370,000); AID 652106; note: nearly all actives have a fitted effect of over 65% in size
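Readout is rescue of growth in alpha-synuclein-expressing yeast, so inhibitors of toxicity appear as activators. Growth after 24 hr at 30 deg C in galactose medium is quantified by luminescence.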
TDP43 rescue: rescues yeast growth from TDP-43 toxicity | TDP-43 expressing yeast growth rescue, BacTiter-Glo, 24 h | Potency, µM (series often up to 46.1 µM), hits mostly activators | actives 1.8% (n = 410,000); note: nearly all actives have a fitted effect of over 50% in size
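Yeast cells expressing TDP-43 under galactose induction are exposed to compounds for 24 hr at 30 deg C. BacTiter-Glo luminescence measures growth, so protective compounds score as activators.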
FUS yeast rescue: rescues growth of FUS-expressing yeast. AID 1347120. S. cerevisiae FUS-expressing, growth rescue, OD600, 24 h. actives 0.24% (n = 390,000). Potency, µM (top dose mostly 76.6 µM), hits mostly activators; note: nearly all actives have a fitted effect of over 55% in size
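Absorbance at 600 nm, taken 24hr after compound addition, measured rescue of FUS-yeast growth at 30C. Induction used 2% galactose with seeding at OD 0.005. Controls: CP55940 from 92uM final, DMSO only.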
Abeta yeast res: A-beta toxicity reversal in yeast; yeast expressing A-beta42, growth rescue, OD600, 48 h; response scale: 0% DMSO, 100% iron-clioquinol control; Potency, µM (doses to about 46.1 µM), most hits filed as activators; actives 0.063% (n = 410,000); AID 1347071; note: nearly all actives have a fitted effect of over 55% in size
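Yeast growth medium received pinned compounds, then yeast cells expressing toxic A-beta were added; plates incubated at 30 C for 48 hr. Growth read as absorbance at 600 nm, normalized to DMSO and equimolar FeCl3 plus clioquinol controls.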
Hits are given with their value; . = inactive; ? = inconclusive; / = no result given; ! = a repeat was not active; [ ] = another dose, or the depositor's remark. A selection: hits, their analogues and other compounds. The true share with any hit is near 2.1%. Calls come from the whole dose curve; as a rule, active = well fitted curve in the direction sought with a large enough effect; inconclusive = small, poorly fitted or top-dose-only effect, or another doubt; inactive = no such curve, though single readings can be large; an effect the other way counts as inactive or inconclusive.

SMILES	aSyn yeast inh	TDP43 rescue	FUS yeast rescue	Abeta yeast res
C/C=C/C1=CC(=O)C[C@H](c2ccc(Cl)cc2)C1	.	13µM	.	.
O=C(N/N=C/c1c[nH]c2ccccc12)C1COc2ccccc2O1 (configuration not stated)	.	.	.	.
CC(C)OC1=CC(=O)OC(c2cccc(Cl)c2)C1 (configuration not stated)	.	22µM	.	.
CCCCn1c(N)c(N(CCOC)C(=O)COC(=O)COc2cc(C)ccc2Cl)c(=O)[nH]c1=O	.	.	.	.
Cc1ccsc1C(=O)OCC(=O)NCCC1=CCCCC1	.	.	/	.
Cc1ccc(C2C(C(=O)c3cc4ccccc4o3)=C(O)C(=O)N2CCN2CCOCC2)cc1 (configuration not stated)	.	.	.	/
CC(C)(C)OC(=O)CNC(=O)c1[nH]cnc1C(=O)NC1CCN(C(=O)OC(C)(C)C)CC1	.	.	?	.
CC1(C(=O)NS(C)(=O)=O)CCN1C(=O)Cc1ccc(Cl)cc1Cl (configuration not stated)	.	.	.	.
CN(Cc1ccccc1)C(=O)c1ccc(Cl)c([N+](=O)[O-])c1	.	.	.	.
Cc1ccc(NC(=S)Nc2cccnc2)c(S(=O)(=O)N2CCCCC2)c1	.	.	35.5µM	.
Cc1ccc(-n2cc(-c3ccccc3)nc2S(=O)(=O)CC(=O)Nc2ccc(F)cc2)cc1	/	.	?	.
O=S(=O)(CC(CN1CCCCC1)N1CCCCC1)c1ccccc1 (configuration not stated)	.	.	.	.
COc1ccc(-c2noc(N3CCC(C(=O)N4CCN(c5ccccc5OC)CC4)CC3)n2)cc1	/	28µM	?	.
O=C(NC(c1cccnc1)C(F)(F)F)c1cc(COc2ccc3c(c2)CCCC3)on1 (configuration not stated)	.	20µM	.	.
COc1cccc(F)c1C(C[N+](=O)[O-])c1c(N)n(C)c(=O)n(C)c1=O (configuration not stated)	.	.	.	.
CCOC(=O)c1cc(OC(=O)c2ccccc2)n(-c2ccccc2)n1	.	.	.	.
CCOc1ccc(/C=C/C(=O)Oc2ccccc2)cc1	.	?	.	.
O=C(Nc1nc(-c2cccs2)c(C(=O)C(F)(F)F)s1)c1ccco1	.	14.1µM	.	.
CN(C)c1ccc(C(=O)Nc2ccc(S(=O)(=O)NC3=NCCCCC3)cc2)cc1	.	.	.	.
CCOC(=O)c1cccc(NS(=O)(=O)c2ccc(-c3coc(C)n3)cc2)c1	.	35.5µM	.	.
CCc1ccc(NC(=O)c2ccc(CN3C(=O)C(C)=C(c4ccc(C)cc4)S3(=O)=O)cc2)cc1	/	.	.	.
C=CCNC(=O)c1nc2ccccc2s1	.	.	.	.
Cc1cccc(-c2cc(C(=O)NCc3ccccn3)c3ccccc3n2)c1	.	35µM	/	.
S=c1[nH]nc(Nc2ccc(Cl)cc2)s1	.	.	.	.
O=C1c2sc3nc4n(c(=O)c3c2CCC1Br)CCCCC4 (configuration not stated)	.	12.6µM	?	.
SMILES	aSyn yeast inh	TDP43 rescue	FUS yeast rescue	Abeta yeast res
COc1ccccc1NC(=O)Cc1coc2cc(C)ccc12	.	11µM	.	.
CCCc1nnc(NC(=O)c2nc(S(=O)(=O)Cc3ccc(C)cc3)ncc2Cl)s1	.	11µM	.	.
O=C(Nc1nc(-c2cccs2)cs1)c1ccc(Cl)s1	.	3.55µM	.	.
COc1ccc(Cl)cc1CC1(C)C(=O)Nc2c(Cl)cccc21 (configuration not stated)	.	28µM	.	.
COc1ccc(S(=O)(=O)Nc2noc3ccccc23)cc1OC	.	?	.	.
COc1ccc(/C=C/c2nc(N)nc(-c3ccccc3O)n2)cc1OC	.	16µM	/	.
Cc1ccc(C)c(NC(=S)Nc2cccnc2)c1	.	.[9.22 µM]	.	.
COc1ccc(Nc2nc(-c3sc(C)nc3C)cs2)cc1	.	20µM	.	.
CCCCc1ccccc1NC(=S)NC1CCCC1	.	.	.	7.1µM
COc1ccc(-c2nc(CSCC(=O)N3CCN(c4cccc(C)c4C)CC3)c(C)o2)cc1OC	/	?	25µM	.
COc1ccc(C)cc1NC(=O)C(Sc1nnc(-c2ccncc2)n1-c1ccc(Cl)cc1)c1ccccc1 (configuration not stated)	.	.	22µM	.
Nc1cc2c(cc1[N+](=O)[O-])-c1ccccc1C2=NO	.	3.5µM	/	.
COc1ccc(NC(=O)C2C(c3ccc4c(c3)OCO4)=Nc3ccccc3N2C(C)=O)cc1 (configuration not stated)	.	.	.	.
Cc1nc(Nc2ccccc2F)c2oc3ccccc3c2n1	.	2.5µM	.	.
CC[n+]1cc(-c2ccccc2)nc(N2CCOCC2)n1	?	.	.	.
CC(C)NC(=O)COC(=O)c1cncc(Br)c1	.	.	.	.
O=C(C1CCN(S(=O)(=O)Cc2ccccc2)CC1)N1CCN(c2ccc(F)cc2)CC1	/	22µM	.	.
CC(=O)c1cccc(NC(=O)C2CC(=O)N(CCc3ccccc3)C2)c1 (configuration not stated)	.	.	.	.
Cc1cc2ccccc2n1CCNC(=O)c1cccc(Br)c1	/	?	.	.
N#Cc1c(N)c(C#N)c(-c2ccc3c(c2)OCO3)c2c1CCCC2	.	.	/	.
Cc1sc2nc(-c3ccccn3)[nH]c(=O)c2c1-c1ccccc1	?	18µM	.	.
Cc1ccc(Cc2nc3ccccc3nc2SCC(=O)N2CCCCC2C)cc1 (configuration not stated)	/	35µM	?	.
COc1cc(OC)cc(-c2sc3ccc(OC)cc3c2C#CCO)c1	.	?	?	.
Cn1c(-c2ccccc2)cc2c3no[n+]([O-])c3ccc21	.	3.5µM	.	.
O=C(CCc1c[nH]c2ccccc12)OCc1cccc([N+](=O)[O-])c1	.	?	.	11µM
SMILES	aSyn yeast inh	TDP43 rescue	FUS yeast rescue	Abeta yeast res
O=C(Nc1ccccc1)C(Cl)C(=O)c1ccccc1 (configuration not stated)	.	.	.	.
O=C(Nc1ccc(Br)c(C(F)(F)F)c1)c1ccc(C(F)(F)F)cc1	.	.	.	.
Nc1c(-c2nc(-c3ccc(Cl)cc3)no2)nnn1-c1ccc(C(F)(F)F)c(Cl)c1	/	.	.	.
COc1ccc(C)cc1NC(=O)C(Sc1nnc2ccccn12)c1ccccc1 (configuration not stated)	.	.	/	.
C[C@]12CC[C@@H]3c4ccc(O)cc4CC[C@H]3[C@@H]1CC[C@@H]2O	.	?	.	.
CN(Cc1ccccc1)c1c([N+](=O)[O-])c(=O)n(C)c2ccccc12	?	16µM	?	.
Cc1ccc(CN2CC(C(=O)N3CCN(c4ccccc4Cl)CC3)CC2=O)cc1 (configuration not stated)	.[1.84 µM]	35µM	.	.
Cc1cccc(NC(=O)C(C)Sc2nc3ccccc3c(=O)n2CCCN2CCOCC2)c1 (configuration not stated)	.	.	.	.
Cc1ccc(-c2c(C(=O)N3CCN(c4cccc(C)c4)C(C)C3)oc(=O)c3ccccc23)cc1 (configuration not stated)	/	14µM	.	.
O=S1(=O)CC(N2CCN(CCO)CC2)CN1Cc1cn(Cc2ccc(F)cc2)nn1 (configuration not stated)	.	?	.	.

Screens as filed in PubChem BioAssay.
